In PubChem BioAssay (NCI):
Compounds without any hit were thinned out: in the full panel of roughly 83,000, 20% have a hit.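 Results are percent growth after 48 hours of single-concentration exposure. 100 means growth as in untreated cells, lower positive values show inhibition; negative values down to -100 show cell death.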 A number with no mark means an inactive call. The source made the active and inactive calls. Rule for the calls: active = growth percent below 10; inactive = the rest.

Experiments:
Assay in all cases: NCI-60 one-dose screen, 48 h (100 = growth as untreated, 0 = no growth, -100 = all killed)
Conditions in all cases: 10 µM unless noted
DU-145 prostate = tested on: DU-145 prostate
K-562 leukemia = tested on: K-562 leukemia
MALME-3M melanoma = tested on: MALME-3M melanoma
MDA-MB-231 breast = tested on: MDA-MB-231 breast
RXF 393 renal = tested on: RXF 393 renal
SF-268 CNS = tested on: SF-268 CNS
SF-295 CNS = tested on: SF-295 CNS
SF-539 CNS = tested on: SF-539 CNS
UACC-257 melanoma = tested on: UACC-257 melanoma
HCT-15 colon = tested on: HCT-15 colon
HT29 colon = tested on: HT29 colon
SNB-75 CNS = tested on: SNB-75 CNS
SNB-19 CNS = tested on: SNB-19 CNS
U251 CNS = tested on: U251 CNS
PC-3 prostate = tested on: PC-3 prostate
SK-MEL-5 melanoma = tested on: SK-MEL-5 melanoma
UACC-62 melanoma = tested on: UACC-62 melanoma
LOX IMVI melanoma = tested on: LOX IMVI melanoma
SK-MEL-28 melanoma = tested on: SK-MEL-28 melanoma
M14 melanoma = tested on: M14 melanoma

| Structure (SMILES) | growth (DU-145 prostate) | growth (K-562 leukemia) | growth (MALME-3M melanoma) | growth (MDA-MB-231 breast) | growth (RXF 393 renal) | growth (SF-268 CNS) | growth (SF-295 CNS) | growth (SF-539 CNS) | growth (UACC-257 melanoma) | growth (HCT-15 colon) | growth (HT29 colon) | growth (SNB-75 CNS) | growth (SNB-19 CNS) | growth (U251 CNS) | growth (PC-3 prostate) | growth (SK-MEL-5 melanoma) | growth (UACC-62 melanoma) | growth (LOX IMVI melanoma) | growth (SK-MEL-28 melanoma) | growth (M14 melanoma) |
| --- | --- | --- | --- | --- | --- | --- | --- | --- | --- | --- | --- | --- | --- | --- | --- | --- | --- | --- | --- | --- |
| O=C1/C(=C\c2cccn2C(=O)c2ccccc2)c2ccccc2N1c1c(Cl)cccc1Cl | 102% | 17.4% | 82.6% | 74.6% | 71.7% | 66.9% | 97.6% | 79.4% | 90.7% | 64.7% | 70% | 71.9% | 87.7% | 72.8% | 73.9% | 83% | 59.1% | 37.5% | 74.1% | – |
| CCN1CCN(Cc2ccc(NC(=O)c3nc4ccc5[nH]ncc5c4c4c3CCCC4)cc2C(F)(F)F)CC1 | -57.8% (active) | -44.5% (active) | -79.3% (active) | -72.1% (active) | -87.4% (active) | 27.4% | -54.2% (active) | -93.7% (active) | -63.9% (active) | -47.8% (active) | -74.3% (active) | 80.8% | – | -85.7% (active) | 19.8% | -75.3% (active) | -68.7% (active) | -94.6% (active) | – | -75.4% (active) |
| COc1ccc(-c2nn(-c3cccc(Cl)c3)cc2/C=C2\C(=N)N(c3ccccc3)N=C2N)cc1 | 37.6% | 1.77% (active) | 28.8% | 59% | 85% | 47.8% | – | -12.8% (active) | 58.4% | 44.5% | 57.4% | 81.6% | 83.5% | 66.3% | 39.6% | 34.8% | -3.26% (active) | 6.46% (active) | 32.8% | 5.51% (active) |
| O=C(O)C1[S][Sb]([CH](C(=O)O)[CH](C(=O)O)[Sb]2[S]C(C(=O)O)C(C(=O)O)[S]2)[S]C1C(=O)O (stereo unspecified) | 97.1% | 76% | 31.3% | 88.2% | 103% | 104% | – | 76.3% | 89.3% | 87.6% | 80.8% | 83.8% | 92.9% | 73.1% | 83.4% | 3.78% (active) | 89.2% | 8.37% (active) | – | 74.5% |
| C#CC[C@@H]1C[C@]2(C)[C@H]3CC=C4[C@H]5[C@@H](C)[C@H](C)CC[C@]5(C(=O)NCCCCCCCCN)CC[C@@]4(C)[C@]3(C)CC[C@H]2C(C)(C)[C@H]1OC(C)=O | 41.8% | -23.4% (active) | 66% | 56% | 70.4% | 92.9% | – | 83.8% | 100% | -62.1% (active) | -65.4% (active) | 83.2% | 64.8% | -90.8% (active) | -21.7% (active) | 91.9% | 105% | -52.9% (active) | – | 29.3% |
| CNCCCNc1ccnc2cc(Cl)ccc12 | -5.31% (active) | 2.22% (active) | -90.3% (active) | -33.8% (active) | -63.3% (active) | -29.5% (active) | – | -66.7% (active) | -87.5% (active) | 6.57% (active) | -33.1% (active) | -52.8% (active) | -1.63% (active) | 0.589% (active) | 1.91% (active) | -96.1% (active) | -75.2% (active) | -49.8% (active) | -96.3% (active) | -32.6% (active) |
| O=C(/C=C/c1ccccc1)C(Br)C(Br)c1ccccc1 (stereo unspecified) | -21.3% (active) | 1.4% (active) | -54.3% (active) | 27.7% | -79.9% (active) | 13.9% | – | -33.1% (active) | 22.8% | -32.7% (active) | -53.5% (active) | 80.1% | 73.5% | 42.9% | 4.21% (active) | 38.9% | 5.9% (active) | -68.6% (active) | 11.1% | 17.2% |
| CC(C)N1CCN(c2ccncc2S(=O)(=O)N2CCN(C)CC2)CC1 | 110% | 98% | 113% | 101% | 107% | 107% | – | 99.8% | 102% | 97.6% | 102% | 80.6% | 98.7% | 98.8% | 114% | 100% | 108% | 97.4% | 114% | 99.5% |
| CCCNC(=S)N/N=C(\C)c1ccccn1 | 34.3% | 17% | 24.3% | 41.1% | 10.4% | 38.7% | – | 24.2% | 12% | 28.5% | 37.2% | 74.2% | 38.4% | 21.7% | 26.7% | 22.4% | 11.1% | 9.29% (active) | 52.4% | 6.11% (active) |
| C=CCn1c(SCC(=O)Nc2ccc(/C(C)=N\O)cc2)nnc1-c1cc(-c2ccccc2)nc2ccccc12 | 75% | 27.6% | 96.3% | 58.3% | 68.8% | 62.8% | – | 50.6% | 75.6% | 50.8% | 49.9% | 58.3% | 68.5% | 59.1% | 43.5% | 48.4% | 24.3% | -58.1% (active) | 86.7% | 34% |
| C/C(CC(=O)NNc1ccc([N+](=O)[O-])cc1)=N\Nc1ccc([N+](=O)[O-])cc1 | 62.1% | 12.9% | 93.4% | 47% | 118% | 83.8% | – | 68.2% | 99.6% | 49.6% | 71.4% | 97.3% | 104% | 78.5% | 54.7% | 59.4% | 9.12% (active) | 70.3% | 114% | 25.5% |
